From PubChem BioAssay (EPA / NIEHS)
Results filed as inconclusive are left out. More than one record can exist for a structure, and the calls need not agree. Activity calls are given as the source filed them. How the source made its calls: active means hit-call score of the fitted dose curve at least 0.9, where 1 is the maximum; inconclusive means response in the unintended direction; inactive means score below 0.9.

molecular target: Glycogen synthase kinase-3 beta (Homo sapiens) (UniProt P49841); assay: NVS_ENZ_hGSK3b: NovaScreen (NVS) Enzymatic Assay for human Glycogen Synthase Kinase-3 beta (GSK3b) (AID 2283165)
How it was run: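 Recombinant enzyme with specific fluorescent substrate, 1 h, product separated by electrophoretic mobility shift. Primary duplicate screen at 25 uM; actives (e.g. 30% inhibition) followed in singleton concentration-response to 50 uM. Signal loss fitted versus DMSO.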

Chain of Glycogen synthase kinase-3 beta (Homo sapiens) (P49841 whole entry, looked up): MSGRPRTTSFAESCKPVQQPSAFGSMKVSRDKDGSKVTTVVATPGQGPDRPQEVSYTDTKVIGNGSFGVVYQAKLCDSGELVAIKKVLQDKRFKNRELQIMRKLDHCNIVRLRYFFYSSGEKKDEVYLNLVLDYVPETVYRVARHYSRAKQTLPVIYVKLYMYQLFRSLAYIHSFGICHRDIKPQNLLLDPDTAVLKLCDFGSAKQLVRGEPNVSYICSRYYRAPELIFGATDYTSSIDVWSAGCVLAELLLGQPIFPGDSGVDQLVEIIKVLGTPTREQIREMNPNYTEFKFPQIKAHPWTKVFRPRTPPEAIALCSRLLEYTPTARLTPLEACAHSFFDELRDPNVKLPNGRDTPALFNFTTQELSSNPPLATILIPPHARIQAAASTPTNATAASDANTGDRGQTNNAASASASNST

| Structure (SMILES) | outcome |
| --- | --- |
| Cc1ccccc1N | inactive |
| CC(C)(C)CC(C)(C)c1ccc(O)cc1 | inactive |
| CC(C)(OO)c1ccccc1 | inactive |
| COc1cc(-c2ccc(N)c(OC)c2)ccc1N | inactive |
| O=C1C2(Cl)C3(Cl)C4(Cl)C(Cl)(Cl)C5(Cl)C3(Cl)C1(Cl)C5(Cl)C24Cl (centres undefined) | inactive |
| CCCCCCCCc1ccc(O)cc1 | inactive |

molecular target: Mitogen-activated protein kinase 3 (Homo sapiens) (UniProt P27361); assay: NVS_ENZ_hMAPK3: NovaScreen (NVS) Enzymatic Assay for human Mitogen-Activated Protein Kinase 3 (MAPK 3) (AID 2283177)
Procedure: NVS_ENZ_hMAPK3 is a biochemical, single-readout assay that uses extracted gene-proteins in a cell-free assay. Measurements were taken 1 hour after chemical dosing in a 384-well plate.NVS_ENZ_hMAPK3 is one of one assay component(s) measured or calculated from the NVS_ENZ_hMAPK3 assay. It is designed to make measurements of enzyme activity, a form of enzyme reporter, as detected with fluorescence intensity signals by Fluorescence and electrophoretic mobility shift technology.Data from the assay component NVS_ENZ_hMAPK3 was analyzed into 1 assay endpoint. This assay endpoint, NVS_ENZ_hMAPK3, was analyzed in the positive analysis fitting direction relative to DMSO as the negative control and baseline of activity. Using a type of enzyme reporter, loss-of-signal activity can be used to understand changes in the enzymatic activity as they relate to the gene MAPK3. Furthermore, this assay endpoint can be referred to as a primary readout, because this assay has produced multiple assay endpoints where this one serves a enzymatic activity function. To generalize the intended target to other relatable targets, this assay endpoint is annotated to the kinase intended target family, where the subfamily is serine/threonine kinase.
Binding assays used specific radioligands (tritiated, iodinated) with non-radioactive competitive displacement ligands in agonist or antagonist protocols (as indicated) and various reference compounds and inhibitors to titrate specific binding to receptors and transporters. Most enzyme assays (CYPs, kinases, phosphatases, proteases, HDACs) used recombinant protein and specific substrates (fluorescence mostly, some colorimetric and radioactive) and inhibitors, followed by a biochemical separation of substrate and product. All assays for the biochemical HTS were initially run in duplicate at a single concentration (10 uM for CYP450 assays and 25 uM for all others). […]

Chain of Mitogen-activated protein kinase 3 (Homo sapiens) (P27361 whole entry, looked up): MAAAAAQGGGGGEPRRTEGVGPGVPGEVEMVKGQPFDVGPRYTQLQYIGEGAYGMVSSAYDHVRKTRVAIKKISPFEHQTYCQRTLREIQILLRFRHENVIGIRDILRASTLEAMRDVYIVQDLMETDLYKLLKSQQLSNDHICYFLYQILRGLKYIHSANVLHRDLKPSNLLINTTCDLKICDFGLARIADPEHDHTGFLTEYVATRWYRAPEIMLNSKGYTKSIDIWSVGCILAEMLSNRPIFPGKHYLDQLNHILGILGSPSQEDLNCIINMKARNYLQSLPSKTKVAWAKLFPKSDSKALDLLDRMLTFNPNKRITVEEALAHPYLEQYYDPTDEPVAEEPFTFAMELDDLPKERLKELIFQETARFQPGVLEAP

| Structure (SMILES) | outcome | AC50 |
| --- | --- | --- |
| C[C@@H]1C[C@@H]([C@H](O)CC2CC(=O)NC(=O)C2)C(=O)[C@@H](C)C1 | inactive |  |
| CC12CC1(C)C(=O)N(c1cc(Cl)cc(Cl)c1)C2=O (centres undefined) |  | 40.6 µM (active) |
| Cn1sc(Cl)cc1=O | inactive |  |

molecular target: human Matrix Metalloproteinase-1 (MMP1), MMP1 (gene 4312) (UniProt P03956); assay: NVS_ENZ_hMMP1: NovaScreen (NVS) Enzymatic Assay for human Matrix Metalloproteinase-1 (MMP1) (AID 2283181)
How it was run: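 Human MMP1 enzyme activity measured by fluorescence 1 h after dosing, cell-free, with a specific substrate. Screened in duplicate at 25 uM; hits (e.g. 30% inhibition) run in concentration-response up to 50 uM; loss of signal versus DMSO.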

Chain of human Matrix Metalloproteinase-1 (MMP1), MMP1 (gene 4312) (P03956 whole entry, looked up): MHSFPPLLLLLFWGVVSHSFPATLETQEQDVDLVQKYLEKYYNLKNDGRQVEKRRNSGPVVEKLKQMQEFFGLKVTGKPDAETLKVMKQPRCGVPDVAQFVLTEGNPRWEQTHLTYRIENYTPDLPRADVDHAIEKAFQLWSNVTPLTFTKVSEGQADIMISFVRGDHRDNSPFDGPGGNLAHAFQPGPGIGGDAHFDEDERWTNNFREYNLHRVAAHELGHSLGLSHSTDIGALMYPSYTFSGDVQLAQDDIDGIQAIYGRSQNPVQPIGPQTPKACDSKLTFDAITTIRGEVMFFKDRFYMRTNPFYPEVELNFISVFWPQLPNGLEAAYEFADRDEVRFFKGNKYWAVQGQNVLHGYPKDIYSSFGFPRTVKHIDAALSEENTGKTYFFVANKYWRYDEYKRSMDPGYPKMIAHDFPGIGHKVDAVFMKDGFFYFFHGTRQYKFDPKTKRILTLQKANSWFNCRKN

| Structure (SMILES) | outcome | AC50 |
| --- | --- | --- |
| O=C(O)C(Cl)(Cl)Cl | inactive |  |
| C=C(C)C(=O)[O][Sn]([CH2]CCC)([CH2]CCC)[CH2]CCC |  | 3.07 µM (active) |
| CC(=O)[O][Hg][c]1ccccc1 |  | 6.38 µM (active) |
| CCN1CCC2(CC1)COc1cc3c(cc12)N(C(=O)c1ccc(-c2ccc(-c4nnc(C)o4)cc2C)cc1)CC3 | inactive |  |

molecular target: human Matrix Metalloproteinase-9 (MMP9), MMP9 (gene 4318) (UniProt P14780); assay: NVS_ENZ_hMMP9: NovaScreen (NVS) Enzymatic Assay for human Matrix Metalloproteinase-9 (MMP9) (AID 2283190);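 further: cell-free recombinant MMP9 protease activity read by fluorescent substrate signal; active means inhibition seen as loss of fluorescence signal versus DMSO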
How it was run: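 Inhibition was scored as loss of fluorescence signal against DMSO controls. The recombinant protease was exposed to chemicals for 1 hour before reading; initial testing used 25 uM in duplicate.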

Chain of human Matrix Metalloproteinase-9 (MMP9), MMP9 (gene 4318) (P14780 whole entry, looked up): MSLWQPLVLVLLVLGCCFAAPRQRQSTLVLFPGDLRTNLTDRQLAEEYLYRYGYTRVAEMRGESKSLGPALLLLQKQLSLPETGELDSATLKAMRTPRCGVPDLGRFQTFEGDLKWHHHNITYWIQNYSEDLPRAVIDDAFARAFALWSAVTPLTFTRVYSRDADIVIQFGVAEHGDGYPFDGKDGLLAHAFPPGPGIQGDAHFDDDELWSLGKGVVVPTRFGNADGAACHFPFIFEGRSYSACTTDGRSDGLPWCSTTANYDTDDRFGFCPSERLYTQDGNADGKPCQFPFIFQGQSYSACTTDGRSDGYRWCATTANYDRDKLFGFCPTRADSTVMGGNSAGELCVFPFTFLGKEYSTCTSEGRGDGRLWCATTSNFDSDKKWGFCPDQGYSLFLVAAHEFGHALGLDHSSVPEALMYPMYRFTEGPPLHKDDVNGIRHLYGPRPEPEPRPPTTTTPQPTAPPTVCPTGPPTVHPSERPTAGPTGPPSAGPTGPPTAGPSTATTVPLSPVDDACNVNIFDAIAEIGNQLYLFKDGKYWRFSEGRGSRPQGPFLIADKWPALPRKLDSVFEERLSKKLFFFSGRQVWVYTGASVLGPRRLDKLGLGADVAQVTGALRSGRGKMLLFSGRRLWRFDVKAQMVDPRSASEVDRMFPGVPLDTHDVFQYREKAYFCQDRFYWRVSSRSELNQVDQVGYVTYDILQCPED

| Structure (SMILES) | outcome | AC50 |
| --- | --- | --- |
| CCOC(=O)/C=C(C)/C=C/C[C@@H](C)CCCC(C)C | inactive |  |
| O=C(OC1CCCCC1)c1ccccc1C(=O)OC1CCCCC1 |  | 1.86 µM (active) |
| Clc1ccc(C2(Cn3cncn3)CC(Br)CO2)c(Cl)c1 (centres undefined) | inactive |  |
| Nc1cccc(Cl)c1 |  | 0.226 µM (active) |
| ClC1=C(Cl)[C@]2(Cl)[C@H]3[C@H]([C@H]4C=C[C@H]3C4)[C@@]1(Cl)C2(Cl)Cl |  | 102 µM (active) |
| COc1cc(-c2ccc(N)c(OC)c2)ccc1N | inactive | 15.7 µM (active) |
| Nc1ccc(-c2ccc(N)c(Cl)c2)cc1Cl |  | 0.597 µM (active) |
| CN(C)P(=O)(N(C)C)N(C)C |  | 6.94 µM (active) |
| CCN1CCC2(CC1)COc1cc3c(cc12)N(C(=O)c1ccc(-c2ccc(-c4nnc(C)o4)cc2C)cc1)CC3 |  | 4.37 µM (active) |
| NC(=S)Nc1ccccc1 |  | 29.4 µM (active) |
